# Test results reported in PMC5540273 (PLoS ONE, 2017).
# Test system: CLK2
# Settings: concentration: 1 μM, replicates: in singlicate; n = 1
# 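Further: KINOMEscan kinase panel screen.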
row,Compound,%Inh
1,O=c1cc(N2CCOCC2)nc2n(Cc3cccc(Cl)c3Cl)c(C3CC3)nn12 [GSK2358994],25%
2,CCc1nc(-c2cccc(C)c2)c(-c2ccnc(NCc3ccccc3)c2)s1,11%
3,COc1cc2c(cc1OCCN1CCN(C)CC1)ncc1c3ccc(C#N)cc3[nH]c21,86%
4,NCC(NC(=O)c1cc(-c2cn[nH]c2)c(-c2ccnc3[nH]ccc23)s1)c1ccccc1.O=C(O)C(F)(F)F.O=C(O)C(F)(F)F (stereo not shown) [GSK1325775],68%
5,O=c1cc(N2CCOCC2)nc2n(Cc3cccc4ccccc34)ccn12 [GSK2333389],3%
6,O=C(Nc1n[nH]c2cc(-c3cccc(F)c3)ccc12)C1CC1 [SB-735464],9%
7,C[C@@H](Oc1cc(-n2cnc3ccc(NC(=O)NC(C)(C)C)cc32)sc1C(N)=O)c1ccccc1Cl [GSK346294],7%
8,Cn1ccc2ncnc(Oc3ccc(NC(=O)Nc4ccncc4)c(Cl)c3)c21,0%
9,Nc1nc(-c2ccc3c(N)n[nH]c3c2)cc(N2CCCC2)n1 [GSK2227430],1%
10,O=C(NOCC1CC1)c1ccc(F)c(F)c1Nc1ccc(I)cc1Cl,3%
11,Cn1cc(-c2ccc3c(c2)CCN3C(=O)Cc2ccccc2Cl)c2c(N)ncnc21 [GSK2608885],0%
12,COc1ccc(S(=O)(=O)NC2CCN(c3cc(C)nc(Nc4cccc(C#N)c4)n3)CC2)cc1.O=C(O)C(F)(F)F [GSK1653539],0%
13,Cc1ccc(C(=O)NCC(N)=O)cc1-n1c(C)cc(OCc2ccc(F)cc2F)c(Br)c1=O,0%
14,N#Cc1ccc(-c2cc(-c3c[nH]nc3-c3ccccn3)ccn2)cc1 [GW693028],8%
15,CC(C)(CN)c1nc(-c2ccc(Cl)c(O)c2)c(-c2ccncc2)[nH]1.O=C(O)C(F)(F)F [SB-477794],0%
16,Fc1ccc(-c2ncn(CCCN3CCOCC3)c2-c2cccnc2)cc1 [SB-211743],0%
17,COc1cc2ncn(-c3cc(OCc4sccc4Cl)c(C(N)=O)s3)c2cc1OC [GSK448459],23%

row,Compound,%Inh
1,O=C(NCCNc1ccnc(Nc2ccc(F)cc2)n1)c1cc2ccccc2s1 [GSK1379874],0%
2,CCc1ccnc(/C=C/c2n[nH]c3cc(Sc4ccccc4C(=O)NC)ccc23)c1,0%
3,Cc1nnc(-c2ccc3ncc(-c4ccc(S(C)=O)cc4)n3c2)o1 (stereo not shown),0%
4,CCn1cnc2c(N)ncnc21 [GW345098],18%
5,Nc1nccc(-c2c(-c3ccc(F)cc3)ncn2C2CCN(CC(F)(F)F)CC2)n1 [SB-236560],6%
6,O=C(NCCNc1ccnc(Nc2ccc(F)cc2)n1)Nc1ccccc1F [GSK1379880],0%
7,O=c1cc(N2CCOCC2)nc2n(Cc3cccc(C(F)(F)F)c3)ccn12 [GSK2297543],20%
8,COc1ccc(Nc2nccc(N3CCC(NC(=O)Nc4cc(C)ccc4C)C3)n2)cc1 (stereo not shown) [GSK1379741],0%
9,O=C1NC(=O)C(N2CCc3ccccc32)=C1c1cccc(Cl)c1 [SB-408010],0%
10,Cc1c(Cn2c(C)nn3c(=O)cc(N4CCOC(C)C4)nc23)cccc1C(F)(F)F (stereo not shown) [GSK2344444],0%
11,Fc1ccc(-c2ncn(CCCN3CCOCC3)c2-c2ccccn2)cc1 [SB-211742],8%
12,Cc1c2ccc(N(C)c3ccnc(Nc4cccc(S(N)(=O)=O)c4)n3)cc2nn1Cc1ccccc1.Cl.Cl [GW787226],12%
13,CC(C)(C)n1cnc2c(N)ncnc21 [SKF-97359],0%
14,COCCNC(=O)c1ccc(-c2cc(C(=O)NC3CC3)cc(F)c2C)cc1 [GW868318],24%
15,Cc1cccc(-c2nc(Nc3ccc4ncsc4c3)c3ccccc3n2)n1 [GW867588],9%
16,CN(C(=O)c1ccc(-c2cc(-c3c[nH]nc3-c3ccccn3)ccn2)cc1)C1CCOCC1 [GW810083],0%
17,Cc1ccc(NC(=O)c2ccnc(N3CCN(C)CC3)c2)cc1-c1ccc(C(=O)NCC2CC2)cc1 [GW775604],0%

# Test system: CLK3
# Settings: concentration: 1 μM, replicates: in singlicate; n = 1
row,Compound,%Inh
1,O=c1cc(N2CCOCC2)nc2n(Cc3cccc(Cl)c3Cl)c(C3CC3)nn12 [GSK2358994],14%
2,CCc1nc(-c2cccc(C)c2)c(-c2ccnc(NCc3ccccc3)c2)s1,0%
3,COc1cc2c(cc1OCCN1CCN(C)CC1)ncc1c3ccc(C#N)cc3[nH]c21,25%
4,NCC(NC(=O)c1cc(-c2cn[nH]c2)c(-c2ccnc3[nH]ccc23)s1)c1ccccc1.O=C(O)C(F)(F)F.O=C(O)C(F)(F)F (stereo not shown) [GSK1325775],70%
5,O=c1cc(N2CCOCC2)nc2n(Cc3cccc4ccccc34)ccn12 [GSK2333389],0%
6,O=C(Nc1n[nH]c2cc(-c3cccc(F)c3)ccc12)C1CC1 [SB-735464],22%
7,C[C@@H](Oc1cc(-n2cnc3ccc(NC(=O)NC(C)(C)C)cc32)sc1C(N)=O)c1ccccc1Cl [GSK346294],22%
8,Cn1ccc2ncnc(Oc3ccc(NC(=O)Nc4ccncc4)c(Cl)c3)c21,0%
9,Nc1nc(-c2ccc3c(N)n[nH]c3c2)cc(N2CCCC2)n1 [GSK2227430],0%
10,O=C(NOCC1CC1)c1ccc(F)c(F)c1Nc1ccc(I)cc1Cl,0%
11,Cn1cc(-c2ccc3c(c2)CCN3C(=O)Cc2ccccc2Cl)c2c(N)ncnc21 [GSK2608885],1%
12,COc1ccc(S(=O)(=O)NC2CCN(c3cc(C)nc(Nc4cccc(C#N)c4)n3)CC2)cc1.O=C(O)C(F)(F)F [GSK1653539],56%
13,Cc1ccc(C(=O)NCC(N)=O)cc1-n1c(C)cc(OCc2ccc(F)cc2F)c(Br)c1=O,3%
14,N#Cc1ccc(-c2cc(-c3c[nH]nc3-c3ccccn3)ccn2)cc1 [GW693028],0%
15,Fc1ccc(-c2ncn(CCCN3CCOCC3)c2-c2cccnc2)cc1 [SB-211743],11%
16,COc1cc2ncn(-c3cc(OCc4sccc4Cl)c(C(N)=O)s3)c2cc1OC [GSK448459],2%
17,O=C(NCCNc1ccnc(Nc2ccc(F)cc2)n1)c1cc2ccccc2s1 [GSK1379874],26%

row,Compound,%Inh
1,CCc1ccnc(/C=C/c2n[nH]c3cc(Sc4ccccc4C(=O)NC)ccc23)c1,0%
2,Cc1nnc(-c2ccc3ncc(-c4ccc(S(C)=O)cc4)n3c2)o1 (stereo not shown),0%
3,CCn1cnc2c(N)ncnc21 [GW345098],69%
4,Nc1nccc(-c2c(-c3ccc(F)cc3)ncn2C2CCN(CC(F)(F)F)CC2)n1 [SB-236560],17%
5,O=C(NCCNc1ccnc(Nc2ccc(F)cc2)n1)Nc1ccccc1F [GSK1379880],2%
6,O=c1cc(N2CCOCC2)nc2n(Cc3cccc(C(F)(F)F)c3)ccn12 [GSK2297543],0%
7,COc1ccc(Nc2nccc(N3CCC(NC(=O)Nc4cc(C)ccc4C)C3)n2)cc1 (stereo not shown) [GSK1379741],0%
8,O=C1NC(=O)C(N2CCc3ccccc32)=C1c1cccc(Cl)c1 [SB-408010],0%
9,Cc1c(Cn2c(C)nn3c(=O)cc(N4CCOC(C)C4)nc23)cccc1C(F)(F)F (stereo not shown) [GSK2344444],0%
10,Fc1ccc(-c2ncn(CCCN3CCOCC3)c2-c2ccccn2)cc1 [SB-211742],3%
11,Cc1c2ccc(N(C)c3ccnc(Nc4cccc(S(N)(=O)=O)c4)n3)cc2nn1Cc1ccccc1.Cl.Cl [GW787226],0%
12,CC(C)(C)n1cnc2c(N)ncnc21 [SKF-97359],0%
13,COCCNC(=O)c1ccc(-c2cc(C(=O)NC3CC3)cc(F)c2C)cc1 [GW868318],37%
14,Cc1cccc(-c2nc(Nc3ccc4ncsc4c3)c3ccccc3n2)n1 [GW867588],0%
15,CN(C(=O)c1ccc(-c2cc(-c3c[nH]nc3-c3ccccn3)ccn2)cc1)C1CCOCC1 [GW810083],0%
16,Cc1ccc(NC(=O)c2ccnc(N3CCN(C)CC3)c2)cc1-c1ccc(C(=O)NCC2CC2)cc1 [GW775604],0%
